# From the supplement of paper PMC11732987, “Enantioselective OTUD7B fragment discovery through chemoproteomics screening and high-throughput optimisation” (Communications Chemistry, 2025)
# Unmarked numbers belong to inactive results.
# How the values were obtained:
# Experiment in all cases: log2 ratio of Biotin-Ahx-Ub-VS probe labelling (fragment/DMSO); higher = less target engagement (more negative = stronger competition), active = hit call of the paper (q ≤ 0.05, log2 ratio ≤ -1)
# Settings in all cases: compound concentration: 200 uM; treatment time: 3 h
# USP34 = USP34 (UniProt Q70CQ2)
# How it was run: (§1)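 Global-median-normalised Spectronaut label-free quantities were compared by unpaired t-test, and values are average log2 ratios of fragment over vehicle. Only proteins with ≥2 unique peptides were used. HEK293T lysate (495 µg per sample) was treated in triplicate with fragment at 200 µM or vehicle for 3 h and then with Biotin-Ahx-Ub-VS at 0.5 µM final for 1 h. Labelled DUBs were then NeutrAvidin-enriched, digested with LysC and trypsin, and run by diaPASEF LC-MS/MS.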
# USP36 = target: T1, USP36 (UniProt Q9P275)
# T1 sequence (whole entry): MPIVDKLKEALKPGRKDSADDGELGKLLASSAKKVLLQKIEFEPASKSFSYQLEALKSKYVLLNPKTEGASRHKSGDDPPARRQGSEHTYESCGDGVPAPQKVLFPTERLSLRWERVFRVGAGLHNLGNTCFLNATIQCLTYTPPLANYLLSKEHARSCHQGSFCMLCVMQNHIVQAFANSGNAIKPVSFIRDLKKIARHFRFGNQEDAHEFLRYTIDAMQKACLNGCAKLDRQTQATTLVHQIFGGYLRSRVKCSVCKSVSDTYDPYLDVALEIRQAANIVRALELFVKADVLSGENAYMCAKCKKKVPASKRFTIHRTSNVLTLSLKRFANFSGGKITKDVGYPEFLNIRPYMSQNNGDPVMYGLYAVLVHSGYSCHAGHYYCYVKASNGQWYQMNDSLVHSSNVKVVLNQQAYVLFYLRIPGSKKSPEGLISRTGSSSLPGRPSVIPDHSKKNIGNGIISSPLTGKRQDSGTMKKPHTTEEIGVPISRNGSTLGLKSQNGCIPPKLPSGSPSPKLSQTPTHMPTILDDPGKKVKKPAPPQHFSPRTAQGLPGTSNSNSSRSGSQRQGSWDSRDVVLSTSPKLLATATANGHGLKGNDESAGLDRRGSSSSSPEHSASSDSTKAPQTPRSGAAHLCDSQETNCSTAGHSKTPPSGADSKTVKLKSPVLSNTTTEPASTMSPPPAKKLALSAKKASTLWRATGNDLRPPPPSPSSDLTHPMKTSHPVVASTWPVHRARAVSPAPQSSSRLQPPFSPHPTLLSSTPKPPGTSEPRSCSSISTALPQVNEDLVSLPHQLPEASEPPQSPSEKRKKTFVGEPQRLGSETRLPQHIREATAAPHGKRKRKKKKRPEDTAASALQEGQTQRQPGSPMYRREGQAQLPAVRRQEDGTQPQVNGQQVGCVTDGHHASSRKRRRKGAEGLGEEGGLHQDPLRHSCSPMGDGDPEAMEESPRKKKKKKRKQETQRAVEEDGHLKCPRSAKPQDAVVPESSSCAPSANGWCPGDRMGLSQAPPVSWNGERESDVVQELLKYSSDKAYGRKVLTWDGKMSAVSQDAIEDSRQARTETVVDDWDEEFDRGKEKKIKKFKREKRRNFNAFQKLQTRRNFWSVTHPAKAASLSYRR
# How it was run: as §1
# USP38 = target: T2, USP38 (UniProt Q8NB14)
# T2 sequence (whole entry): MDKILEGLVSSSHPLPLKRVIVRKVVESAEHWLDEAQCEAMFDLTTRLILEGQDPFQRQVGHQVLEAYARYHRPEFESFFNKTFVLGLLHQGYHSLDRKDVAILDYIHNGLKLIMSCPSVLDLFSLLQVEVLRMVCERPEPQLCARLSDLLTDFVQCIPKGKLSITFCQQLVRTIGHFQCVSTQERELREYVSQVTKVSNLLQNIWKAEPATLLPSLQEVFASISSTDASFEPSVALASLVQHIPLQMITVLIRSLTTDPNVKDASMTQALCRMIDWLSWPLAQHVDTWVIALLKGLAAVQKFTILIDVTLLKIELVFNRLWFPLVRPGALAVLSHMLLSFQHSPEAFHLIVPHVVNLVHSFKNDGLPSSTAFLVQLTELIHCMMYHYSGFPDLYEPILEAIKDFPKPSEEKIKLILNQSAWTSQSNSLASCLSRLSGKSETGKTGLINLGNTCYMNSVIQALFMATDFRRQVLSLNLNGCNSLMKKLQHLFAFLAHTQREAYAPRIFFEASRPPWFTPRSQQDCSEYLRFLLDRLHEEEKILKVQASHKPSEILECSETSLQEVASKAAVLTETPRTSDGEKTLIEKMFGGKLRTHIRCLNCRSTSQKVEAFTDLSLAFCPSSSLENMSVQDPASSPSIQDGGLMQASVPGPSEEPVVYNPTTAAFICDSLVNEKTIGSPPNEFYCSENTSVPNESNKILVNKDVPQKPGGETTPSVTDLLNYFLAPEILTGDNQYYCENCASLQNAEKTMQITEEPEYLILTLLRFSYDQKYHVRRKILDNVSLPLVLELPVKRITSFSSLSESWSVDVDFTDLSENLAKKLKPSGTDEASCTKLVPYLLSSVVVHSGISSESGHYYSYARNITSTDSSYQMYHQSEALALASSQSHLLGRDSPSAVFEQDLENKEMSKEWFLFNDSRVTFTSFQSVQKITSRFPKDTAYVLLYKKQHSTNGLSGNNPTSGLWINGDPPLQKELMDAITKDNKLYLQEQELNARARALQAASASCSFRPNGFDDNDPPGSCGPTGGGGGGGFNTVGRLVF
# How it was run: as §1
# USP39 = target: T3, USP39 (UniProt Q53GS9)
# T3 sequence (whole entry): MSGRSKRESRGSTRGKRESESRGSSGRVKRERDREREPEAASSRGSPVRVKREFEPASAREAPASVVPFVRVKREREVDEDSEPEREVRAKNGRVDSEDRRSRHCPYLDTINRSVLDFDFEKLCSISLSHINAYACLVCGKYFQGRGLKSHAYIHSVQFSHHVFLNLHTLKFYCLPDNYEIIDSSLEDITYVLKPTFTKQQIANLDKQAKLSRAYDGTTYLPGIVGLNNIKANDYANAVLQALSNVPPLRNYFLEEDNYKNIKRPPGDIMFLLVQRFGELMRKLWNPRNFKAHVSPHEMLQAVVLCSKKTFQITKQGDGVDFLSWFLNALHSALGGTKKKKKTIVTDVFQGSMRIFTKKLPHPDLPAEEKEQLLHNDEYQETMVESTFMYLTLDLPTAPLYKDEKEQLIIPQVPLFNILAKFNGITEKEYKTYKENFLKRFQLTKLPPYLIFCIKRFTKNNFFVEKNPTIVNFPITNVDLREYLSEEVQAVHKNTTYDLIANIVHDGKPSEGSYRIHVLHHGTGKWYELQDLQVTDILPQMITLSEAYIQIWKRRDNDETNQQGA
# How it was run: as §1
# USP4 = target: T4, USP4 (UniProt Q13107)
# T4 sequence (whole entry): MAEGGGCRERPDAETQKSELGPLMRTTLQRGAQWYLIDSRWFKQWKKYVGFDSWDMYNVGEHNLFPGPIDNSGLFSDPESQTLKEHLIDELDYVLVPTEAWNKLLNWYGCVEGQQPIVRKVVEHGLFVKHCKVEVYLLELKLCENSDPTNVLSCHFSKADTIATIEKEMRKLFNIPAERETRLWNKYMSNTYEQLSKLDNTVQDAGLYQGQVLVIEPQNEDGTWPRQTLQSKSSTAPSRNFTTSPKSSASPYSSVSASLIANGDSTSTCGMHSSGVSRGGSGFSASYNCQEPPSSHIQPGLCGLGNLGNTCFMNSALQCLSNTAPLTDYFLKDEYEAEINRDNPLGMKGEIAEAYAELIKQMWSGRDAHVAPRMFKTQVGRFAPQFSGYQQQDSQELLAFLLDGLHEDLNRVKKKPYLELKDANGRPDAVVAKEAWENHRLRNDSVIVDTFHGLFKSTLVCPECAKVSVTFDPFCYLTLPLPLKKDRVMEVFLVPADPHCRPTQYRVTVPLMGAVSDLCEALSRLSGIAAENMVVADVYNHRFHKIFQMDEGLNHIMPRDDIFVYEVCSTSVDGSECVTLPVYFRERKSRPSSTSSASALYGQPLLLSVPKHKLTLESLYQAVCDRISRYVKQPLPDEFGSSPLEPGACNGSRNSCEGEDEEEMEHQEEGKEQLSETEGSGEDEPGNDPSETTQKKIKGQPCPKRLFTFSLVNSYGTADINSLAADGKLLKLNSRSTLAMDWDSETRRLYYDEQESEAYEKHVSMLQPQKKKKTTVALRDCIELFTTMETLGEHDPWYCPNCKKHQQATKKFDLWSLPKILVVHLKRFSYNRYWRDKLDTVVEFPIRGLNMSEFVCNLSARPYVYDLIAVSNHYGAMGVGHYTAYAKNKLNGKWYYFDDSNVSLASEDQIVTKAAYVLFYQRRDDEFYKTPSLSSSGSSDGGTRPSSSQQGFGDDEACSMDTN
# How it was run: as §1
# Sequence of USP34 (Q70CQ2 whole entry, the tested form may be a part): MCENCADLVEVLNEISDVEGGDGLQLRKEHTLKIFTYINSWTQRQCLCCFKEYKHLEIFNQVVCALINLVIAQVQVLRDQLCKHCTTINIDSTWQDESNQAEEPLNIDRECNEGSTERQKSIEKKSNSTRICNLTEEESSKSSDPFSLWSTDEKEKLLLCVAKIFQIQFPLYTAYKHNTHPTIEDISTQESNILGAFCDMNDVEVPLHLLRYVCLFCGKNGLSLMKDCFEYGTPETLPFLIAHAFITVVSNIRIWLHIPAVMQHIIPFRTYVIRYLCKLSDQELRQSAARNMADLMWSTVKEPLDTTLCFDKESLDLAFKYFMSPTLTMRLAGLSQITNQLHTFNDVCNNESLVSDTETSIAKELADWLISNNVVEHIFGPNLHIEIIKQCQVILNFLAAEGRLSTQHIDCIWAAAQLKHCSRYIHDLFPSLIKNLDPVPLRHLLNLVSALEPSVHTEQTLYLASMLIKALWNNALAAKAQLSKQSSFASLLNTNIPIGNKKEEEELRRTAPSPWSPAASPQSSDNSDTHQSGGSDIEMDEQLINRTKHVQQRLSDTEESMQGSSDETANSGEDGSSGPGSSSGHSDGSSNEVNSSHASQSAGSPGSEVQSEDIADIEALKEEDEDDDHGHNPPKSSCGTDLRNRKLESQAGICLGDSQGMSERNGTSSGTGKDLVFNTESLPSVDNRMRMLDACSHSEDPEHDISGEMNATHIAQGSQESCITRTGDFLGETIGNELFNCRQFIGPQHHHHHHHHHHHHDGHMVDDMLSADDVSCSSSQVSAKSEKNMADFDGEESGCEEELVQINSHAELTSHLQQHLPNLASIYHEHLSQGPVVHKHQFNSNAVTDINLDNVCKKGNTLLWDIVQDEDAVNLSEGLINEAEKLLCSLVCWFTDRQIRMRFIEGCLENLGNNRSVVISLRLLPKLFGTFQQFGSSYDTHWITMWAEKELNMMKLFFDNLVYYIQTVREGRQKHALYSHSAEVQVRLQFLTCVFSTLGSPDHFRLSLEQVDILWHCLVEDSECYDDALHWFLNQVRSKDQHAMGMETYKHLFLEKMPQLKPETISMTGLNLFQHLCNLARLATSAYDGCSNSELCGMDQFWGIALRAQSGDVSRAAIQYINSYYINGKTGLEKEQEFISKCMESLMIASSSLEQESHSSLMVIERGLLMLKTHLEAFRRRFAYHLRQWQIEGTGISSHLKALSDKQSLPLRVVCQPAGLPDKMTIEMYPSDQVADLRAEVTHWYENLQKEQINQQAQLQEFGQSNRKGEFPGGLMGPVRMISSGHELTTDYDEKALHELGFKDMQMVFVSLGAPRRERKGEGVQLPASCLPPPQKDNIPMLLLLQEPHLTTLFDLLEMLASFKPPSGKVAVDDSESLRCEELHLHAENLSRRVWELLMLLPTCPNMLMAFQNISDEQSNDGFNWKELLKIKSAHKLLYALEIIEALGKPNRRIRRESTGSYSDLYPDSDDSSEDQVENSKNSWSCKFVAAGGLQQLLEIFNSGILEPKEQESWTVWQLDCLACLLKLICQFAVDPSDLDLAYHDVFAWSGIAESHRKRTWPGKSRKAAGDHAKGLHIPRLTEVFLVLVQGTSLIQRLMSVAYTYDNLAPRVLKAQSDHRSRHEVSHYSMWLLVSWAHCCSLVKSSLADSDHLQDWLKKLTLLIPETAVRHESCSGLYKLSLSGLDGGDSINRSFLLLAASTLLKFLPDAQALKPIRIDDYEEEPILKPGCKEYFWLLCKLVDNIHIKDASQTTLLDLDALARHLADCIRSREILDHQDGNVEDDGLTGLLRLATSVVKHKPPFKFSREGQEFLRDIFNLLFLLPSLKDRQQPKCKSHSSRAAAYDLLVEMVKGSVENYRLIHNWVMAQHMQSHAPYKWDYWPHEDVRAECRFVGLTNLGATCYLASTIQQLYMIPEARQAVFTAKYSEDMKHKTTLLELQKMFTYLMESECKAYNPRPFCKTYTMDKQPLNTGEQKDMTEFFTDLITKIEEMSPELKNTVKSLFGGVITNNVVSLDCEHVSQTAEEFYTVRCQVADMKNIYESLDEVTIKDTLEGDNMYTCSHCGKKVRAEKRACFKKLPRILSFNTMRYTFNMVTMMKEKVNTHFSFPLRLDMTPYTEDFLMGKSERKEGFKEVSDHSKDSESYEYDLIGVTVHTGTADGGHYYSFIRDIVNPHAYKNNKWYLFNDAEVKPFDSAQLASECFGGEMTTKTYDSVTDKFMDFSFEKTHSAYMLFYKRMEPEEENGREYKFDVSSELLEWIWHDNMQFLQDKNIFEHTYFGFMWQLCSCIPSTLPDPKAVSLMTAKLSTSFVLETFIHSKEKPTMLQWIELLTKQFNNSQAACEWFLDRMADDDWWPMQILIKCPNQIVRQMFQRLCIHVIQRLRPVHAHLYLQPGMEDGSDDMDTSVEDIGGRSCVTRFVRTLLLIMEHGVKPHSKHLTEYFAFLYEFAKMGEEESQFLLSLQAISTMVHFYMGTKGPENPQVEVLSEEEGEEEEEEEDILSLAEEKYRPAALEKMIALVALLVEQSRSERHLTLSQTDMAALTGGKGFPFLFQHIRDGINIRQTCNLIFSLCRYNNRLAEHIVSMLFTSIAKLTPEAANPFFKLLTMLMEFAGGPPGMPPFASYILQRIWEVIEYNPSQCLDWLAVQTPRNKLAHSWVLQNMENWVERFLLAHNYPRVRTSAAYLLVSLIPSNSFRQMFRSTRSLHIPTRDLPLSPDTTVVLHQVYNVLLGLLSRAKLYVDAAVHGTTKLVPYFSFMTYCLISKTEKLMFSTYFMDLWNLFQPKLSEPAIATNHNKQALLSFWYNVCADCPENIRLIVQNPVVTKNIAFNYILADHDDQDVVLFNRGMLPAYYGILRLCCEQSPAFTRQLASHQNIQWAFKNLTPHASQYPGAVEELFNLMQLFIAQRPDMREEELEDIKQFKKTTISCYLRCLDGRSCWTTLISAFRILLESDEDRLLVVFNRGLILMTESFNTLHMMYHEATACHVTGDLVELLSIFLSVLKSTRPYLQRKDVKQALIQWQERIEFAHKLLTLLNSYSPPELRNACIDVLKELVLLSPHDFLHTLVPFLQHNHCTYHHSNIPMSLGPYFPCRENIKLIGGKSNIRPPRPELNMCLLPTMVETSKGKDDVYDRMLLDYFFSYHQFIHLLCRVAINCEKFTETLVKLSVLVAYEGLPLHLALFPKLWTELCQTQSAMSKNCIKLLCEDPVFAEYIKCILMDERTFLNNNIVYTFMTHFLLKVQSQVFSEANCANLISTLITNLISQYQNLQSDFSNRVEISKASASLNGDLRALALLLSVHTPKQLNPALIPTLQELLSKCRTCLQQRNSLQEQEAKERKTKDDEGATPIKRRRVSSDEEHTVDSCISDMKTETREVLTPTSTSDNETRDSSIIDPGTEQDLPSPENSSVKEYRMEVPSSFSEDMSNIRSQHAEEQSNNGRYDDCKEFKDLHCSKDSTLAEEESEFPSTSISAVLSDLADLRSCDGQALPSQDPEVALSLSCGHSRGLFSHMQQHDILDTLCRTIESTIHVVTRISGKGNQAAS
smiles,measurement,setting,value
O=C(CCl)N1CCN(C(=O)N2CCCCC2)CC1,log2 ratio of Biotin-Ahx-Ub-VS probe labelling,USP34,-0.512
same,log2 ratio of Biotin-Ahx-Ub-VS probe labelling,USP36,-0.269
same,log2 ratio of Biotin-Ahx-Ub-VS probe labelling,USP38,-1.04 (active)
same,log2 ratio of Biotin-Ahx-Ub-VS probe labelling,USP39,-0.223
same,log2 ratio of Biotin-Ahx-Ub-VS probe labelling,USP4,-1.05 (active)
